Most compounds without a hit are left out; they make up all but 2.1% or so of the library.
IDE cell activ: IDE (human) activation, cell-based | P14735 | HEK cells, FAbeta-B cleavage, fluorescence polarization; 0% vehicle, 100% cell-free pure enzyme wells | activation, % at 5.96 µM | actives 0.073% (n = 340,000) | AID 493087;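 active means activation above the mean of all tested compounds plus 3 SD, set per screening campaign, cut at about 17% in these data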
IDE inh: inhibitors of human insulin-degrading enzyme in cells; HEK cells, FAbetaB cleavage, fluorescence polarization; inhibition, % at 5.59 µM; actives 0.41% (n = 320,000);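 active means percent inhibition above the average of all tested compounds plus 3 SD, set per screening campaign, cut at about 16% in these data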;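 further: IDE supplied by intact live HEK cells; FP after avidin binding of uncleaved biotin substrate so inhibition keeps polarization high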
SUMO Mot1 rescue: inhibitors of SUMOylation pathway: yeast Mot1-301 growth rescue. growth rescue, % at 18.8 µM. S. cerevisiae Mot1-301 growth rescue, ATP luminescence, 38.5C; percent above DMSO median, 100 means doubled. actives 1% (n = 320,000). AID 2716;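 active means every valid replicate shows activation above 250% relative to neutral control wells; inactive means the rest, any valid replicate at or below 250%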
HDAC3 inhib: human HDAC3 inhibition; inhibition, % at 8.3 µM; actives 0.15% (n = 320,000); recombinant HDAC3, fluorogenic peptide/trypsin coupled, fluorescence; in the data active means inhibition above about 26%, passing the limit was not always enough
Target sequence (O15379 whole entry, looked up): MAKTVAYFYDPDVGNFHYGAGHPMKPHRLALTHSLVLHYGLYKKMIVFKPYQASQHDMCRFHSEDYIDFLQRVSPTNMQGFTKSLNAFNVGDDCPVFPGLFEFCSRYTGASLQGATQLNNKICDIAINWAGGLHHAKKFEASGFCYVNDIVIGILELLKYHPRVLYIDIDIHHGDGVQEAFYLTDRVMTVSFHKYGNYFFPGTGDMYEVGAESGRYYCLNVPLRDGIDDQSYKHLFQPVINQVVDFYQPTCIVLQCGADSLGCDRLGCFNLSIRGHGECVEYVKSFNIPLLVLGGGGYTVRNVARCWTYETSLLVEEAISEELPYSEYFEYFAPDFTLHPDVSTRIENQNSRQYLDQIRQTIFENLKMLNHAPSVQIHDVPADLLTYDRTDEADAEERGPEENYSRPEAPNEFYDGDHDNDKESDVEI
LANA-H2A inh: blocks KSHV LANA binding to histone H2A/H2B. Q9QR71. cell-free LANA-H2A/H2B peptide, fluorescence polarization. inhibition, % (no concentration beside the values). actives 0.6% (n = 320,000). AID 2629; in the data active means inhibition mostly above about 10%, no sharp cut-off; inactive means mostly below about 6.7%
Each line names hits and unclear results; the compound was inactive in the other large screens.

O=C(/C=C/c1ccc(Br)o1)Nc1nccs1	LANA-H2A inh 19
CCOc1ccc(NC(=O)CSc2nnc(C(C)C)n2CC)cc1	none
CC(=O)Nc1cccc(NC(=O)CSc2nc(=O)n3cccc(C)c3n2)c1	none
NC(=O)SCC(=O)Nc1ccc(Cl)cc1	HDAC3 inhib inconclusive
Cc1cccc(-c2nc3c(c(SCC(=O)N4CCOCC4)n2)Cc2c(CO)cnc(C)c2O3)c1	LANA-H2A inh 18
CC(=O)c1cccc(OC(=O)C2=CC=CN3CCS(=O)(=O)N=C23)c1	LANA-H2A inh 47
Cc1cc(C)nc(SCC(=O)NNC(=O)c2cccs2)n1	none
O=C(CN1C(=O)NC2(CCOc3ccccc32)C1=O)c1ccc(F)cc1 (stereo not given)	none
Cc1nnc(NC(=O)c2cccc(S(=O)(=O)N(C)c3cccc(Cl)c3)c2)s1	none
CCCc1cc(=O)[nH]c(SCC(=O)N2CCc3ccccc3C2)n1	LANA-H2A inh active
O=C(c1cc(-c2ccccc2)nc2ccccc12)N1CCOCC1	none
COc1ccc(C(=O)NCc2nnc(SCC(=O)NO)n2Cc2ccccc2)cc1	HDAC3 inhib 91
CNC(=O)COC(=O)c1ccccc1NC(=O)c1ccco1	none (no result: HDAC3 inhib)
CN(C(=O)CCN1C(=O)S/C(=C\c2ccccc2)C1=O)C1CCS(=O)(=O)C1 (stereo not given)	LANA-H2A inh 18
CC1=CC(C)(C)N(C(=O)CN2C(=O)CCC2=O)c2ccccc21	none
CC(C)N(Cc1ccccc1)C(=O)COC(=O)c1cc[n+]([O-])cc1	none
CC(OC(=O)c1ccco1)C(=O)Nc1nc(-c2ccccc2)cs1 (stereo not given)	none
CCN(C[C@H]1N[C@@](Cc2ccccc2)(C(=O)OC)[C@H]2C(=O)N(Cc3ccccc3)C(=O)[C@@H]12)S(=O)(=O)c1ccc(OC(F)(F)F)cc1	LANA-H2A inh active
COc1cccc(OCCOc2c(OC)cccc2OC)c1	LANA-H2A inh 14
COC(=O)c1cc(NC(=O)c2cc3ccccc3o2)cc(C(=O)OC)c1	LANA-H2A inh 16
O=C(CN1CCCC1)Nc1ccc(S(=O)(=O)N2CCCCC2)cc1	LANA-H2A inh 35
C=CC[C@@H](CC(=O)N[C@H](CO)Cc1ccccc1)C(=O)N[C@@H](COC(=O)[C@@H](CC=C)Cc1ccc(F)cc1)Cc1ccccc1	LANA-H2A inh 175
COc1ccccc1NC(=O)C1=C(C)NC(=O)NC1c1ccccc1[N+](=O)[O-] (stereo not given)	none
COc1ccc(C2C=C(c3ccc(Br)s3)Nc3ncnn32)cc1OC (stereo not given)	IDE inh 39 (no result: IDE cell activ, SUMO Mot1 rescue)
COc1ccccc1/C=C/C(=O)Nc1ccc(S(=O)(=O)Nc2cc(C)nc(C)n2)cc1	SUMO Mot1 rescue 351
Cn1c(=O)c(=O)n(C)c2cc(S(=O)(=O)N3CCC(Cc4ccccc4)CC3)ccc21	LANA-H2A inh 13
CC(C)CN(CCCNC(=O)CN1C(=O)COc2ccc(S(=O)(=O)N3CCOCC3)cc21)CC(C)C	none
Cc1nc2ccccc2c(=O)n1-c1ccc(NS(=O)(=O)c2ccccc2)cc1	none
O=C1CCCC2=C1C(c1ccc(O)c(Br)c1)C1=C(CCCC1=O)N2c1ccccc1	SUMO Mot1 rescue active
C=CCC[C@@H](Cc1ccc(F)cc1)C(=O)OC[C@H](Cc1c[nH]c2ccccc12)NC(=O)[C@H](CC=C)CC(=O)NCCO	HDAC3 inhib 32
O=c1[nH]c(Cc2ccccc2)nc2c1oc1ccccc12	LANA-H2A inh 8.2
COCCn1c(/C=C/c2ccccc2)nc2ccccc21	LANA-H2A inh -127
COc1cc(/C=N/O)cc(Cl)c1OC	SUMO Mot1 rescue 328
CCC1=NN2C(=N)/C(=C/c3c(C)nn(-c4ccccc4)c3Cl)C(=O)N=C2S1	none
CCN(CC(=O)Nc1ccccc1C(F)(F)F)C(=O)c1ccccc1SCC(=O)N1CCCC1	LANA-H2A inh 35
CC(=O)N1CCN(C(=O)COC(=O)CNC(=O)c2ccccc2C)CC1	none
CCCNC(=O)CCc1cc(C(C)(C)C)c(O)c(C(C)(C)C)c1	none
O=C(CN(C(=O)c1csnn1)c1cccc2ccccc12)NCc1ccc(F)cc1	LANA-H2A inh 20
c1ccc2c(c1)NCC1CCCN21 (stereo not given)	none
CCN(C[C@H]1N[C@@](Cc2ccccc2)(C(=O)OC)[C@H]2C(=O)N(Cc3ccccc3)C(=O)[C@@H]12)S(=O)(=O)c1ccc(C(C)(C)C)cc1	LANA-H2A inh 67

Compound activity (PubChem BioAssay)
